The values below come from PubChem BioAssay AID463193 (University of Pittsburgh Molecular Library Screening Center, 2010).

Out of some 190,000 compounds screened, about 1,900 (1%) were called active.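 How the source made its calls: active means percentage of spot-positive cells more than 3 SD above its plate mean, without a fluorescence outlier flag or 80% toxicity; inconclusive means no clear call, values can overlap the other calls; inactive means the rest.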 The sample as a whole holds a higher share of actives than the screen did.

A short description of the test: GFP-LC3 puncta formation changes – imaging, high-content, MEF GFP-LC3, primary screen (AID 463193).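 On % cells with GFP-LC3 spots: spot-positive cell cutoff set from DMSO-treated cells.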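 On toxicity: cell loss after 18 h compound exposure.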 The conditions noted are these: autophagy, at 10 µM; % cells with GFP-LC3 spots: stronger effect = higher value; toxicity: measured here: cell loss, nuclei count.
`O=C(/C=C/c1cn(-c2ccccc2)nc1-c1ccc2c(c1)OCCO2)NCCCN1CCOCC1`: the % cells with GFP-LC3 spots was 1.77% (inactive) and the toxicity was -8.43%.

As for `CCOC(=O)C1=C(C)OC(N)=C(C#N)C1c1cncc(-c2ccc(F)cc2)c1` (centres undefined), the % cells with GFP-LC3 spots is 6.18% (inactive) and the toxicity was found to be 10.5%.

For `C(=N\N1CCN(c2ccccn2)CC1)/C1=C(N2CCOCC2)C(=C/c2ccccc2)/CC1`, the % cells with GFP-LC3 spots is 21.9% (inactive) and the toxicity was 10.4%.

For the molecule `Cc1ccc(NC(=O)C(=O)NCc2ccc(/C=N/NC(=O)c3c(C)nc4cc(C)ccn34)o2)cc1`, the % cells with GFP-LC3 spots is 7.6% (inactive) and the toxicity is -9.46%.

`CCn1c(-c2cc(OC)ccc2OC)csc1=Nc1c(C)n(C)n(-c2ccccc2)c1=O`: the % cells with GFP-LC3 spots was 12.4% (active) and the toxicity is -0.744%.

For `Cc1ccc(/C=C/C(=O)Nc2ccc([N+](=O)[O-])c(NC(=O)/C=C/c3ccc(C)o3)c2)o1`, the % cells with GFP-LC3 spots is 55.6% (active) and the toxicity was 0.679%.

With `O=C(N/N=C/c1coc2ccccc2c1=O)c1cc2ccccc2o1`, the % cells with GFP-LC3 spots is 23.9% (inactive) and the toxicity was 5.54%.

For the molecule `COc1ccc(OC)c(NC(=S)N2CCc3ccccc3C2)c1`, the % cells with GFP-LC3 spots is 1.08% (inactive) and the toxicity was -17.2%.

For `O=C(CSc1nc2ccccc2c(=O)n1CCCO)N1CCc2ccccc21`, the % cells with GFP-LC3 spots was 7.69% (inactive) and the toxicity amounted to -0.286%.

Consider `COc1cccc2sc(NNC(=O)c3nc4ccccc4s3)nc12`, for which the % cells with GFP-LC3 spots is 8.59% (inactive) and the toxicity was 0.117%.

As to `COc1cc(N=Cc2c(O)[nH]c3ccccc23)cc(OC)c1OC`, the % cells with GFP-LC3 spots was 1.9% (inactive) and the toxicity came out at 14.8%.

`CCN1CCN(CCNC(=O)c2ccc(/C=C3/Sc4ccccc4N(Cc4cccc(C)c4)C3=O)cc2)CC1`: the % cells with GFP-LC3 spots is 34.4% (inactive) and the toxicity was 30.3%.

With `CCOC(=O)N1CCN(S(=O)(=O)c2ccc(C(=O)Nc3ccc(F)cc3F)cc2)CC1`, the % cells with GFP-LC3 spots was 13.1% (active) and the toxicity stood at 35.6%.

Take `CC(C)(C)NC(=O)CN(C(=O)c1csnn1)c1ccccc1-c1ccccc1`: the % cells with GFP-LC3 spots is 8.79% (active) and the toxicity was found to be 5.01%.

For the molecule `COc1ccc(Oc2coc3cc(OC(=O)c4cncc(Br)c4)ccc3c2=O)cc1`, the % cells with GFP-LC3 spots was 25.7% (active) and the toxicity turned out to be -11.8%.

For `O=C(Nc1nc2ccc([N+](=O)[O-])cc2s1)c1ccc(S(=O)(=O)N2CCCc3ccccc32)cc1`, the % cells with GFP-LC3 spots is 16.8% (inactive) and the toxicity was 25.4%.

Turning to `CN(C)S(=O)(=O)N1CCN(c2ccc([N+](=O)[O-])cc2)CC1`, the % cells with GFP-LC3 spots is 20% (active) and the toxicity turned out to be 4.08%.

Turning to `CC(=O)c1cc(NC(=O)c2ccccc2)c(=O)oc1/C=C/N(C)C`, the % cells with GFP-LC3 spots was 2.32% (inactive) and the toxicity is 8.72%.

With `COc1cccc(OC)c1C(=O)Nc1ccc(N2CCCCC2)cc1`, the % cells with GFP-LC3 spots is 4.97% (inactive) and the toxicity is 0.418%.

Consider `Fc1ccc2nc(-c3ccccc3)nc(SCc3nnc(-c4ccccc4)o3)c2c1`, for which the % cells with GFP-LC3 spots was 4.88% (inactive) and the toxicity turned out to be 16.1%.

Consider `CCOc1ccc(/C=N/NC(N)=S)cc1`, for which the % cells with GFP-LC3 spots was 19.6% (active) and the toxicity was 21.8%.

Turning to `COc1ccc(OC)c(N=Cc2c(O)[nH]c3ccccc23)c1`, the % cells with GFP-LC3 spots is 30.3% (active) and the toxicity is 10.8%.

For the molecule `CC(Nc1nc(N2CCN(CCO)CC2)nc2ccccc12)c1ccccc1` (centres undefined), the % cells with GFP-LC3 spots was 30.9% (inactive) and the toxicity is 23.9%.

For `COc1ccc([C@H]2[C@H](C(C)=O)N3N=Cc4ccccc4C3C23C(=O)OC(C)(C)OC3=O)cc1` (some centres undefined), the % cells with GFP-LC3 spots was 3.81% (inactive) and the toxicity was -2.15%.

On to `O=C(CN1C(=O)NC2(CCCC2)C1=O)NCC1CCCO1` (centres undefined), for which the % cells with GFP-LC3 spots is 11.1% (inactive) and the toxicity was 7.52%.

Regarding `COc1ccc(CCn2nnnc2C(c2ccccc2)N2CCN(C)CC2)cc1OC` (centres undefined), the % cells with GFP-LC3 spots was 22.3% (inactive) and the toxicity is -9.31%.

On to `O=Cc1cn(Cc2ccccc2)nc1-c1cccnc1`, for which the % cells with GFP-LC3 spots is 0.945% (inactive) and the toxicity was 1.14%.

Regarding `CCCOc1ccc(N/C=C/C(=O)C(C)(C)C)cc1`, the % cells with GFP-LC3 spots was 0.722% (inactive) and the toxicity was -6.8%.

Regarding `O=C(c1ccc(-n2cnnn2)cc1)N1CCN(C(c2ccccc2)c2ccccc2)CC1`, the % cells with GFP-LC3 spots was 1.42% (inactive) and the toxicity amounted to 13.6%.

Consider `O=C(/C=C/c1ccc(F)cc1)Nc1cccc(S(=O)(=O)Nc2cccc(C(F)(F)F)c2)c1`, for which the % cells with GFP-LC3 spots was 3.21% (inactive) and the toxicity is 11.4%.

Take `Fc1cccc2ncnc(OCc3ccccc3)c12`: the % cells with GFP-LC3 spots was 3.59% (inactive) and the toxicity was -3.11%.

Regarding `N#C/C(=C(/O)Cc1cccc2ccccc12)c1nc2ccccc2s1`, the % cells with GFP-LC3 spots is 0.484% (inactive) and the toxicity was -0.84%.

As for `C/C(=N\NC(=O)c1cc2c(s1)CCC(C)C2)c1cccnc1` (centres undefined), the % cells with GFP-LC3 spots was 17.7% (inactive) and the toxicity came out at -0.909%.

For `CN1CCN(NC(=O)c2ccc(S(=O)(=O)N3CCCCCC3)cc2)CC1`, the % cells with GFP-LC3 spots is 1.83% (inactive) and the toxicity was 28%.

As for `O=C(CSc1nc2[nH]ncc2c(=O)n1-c1ccccc1)N1CCCc2ccccc21`, the % cells with GFP-LC3 spots is 6.24% (inactive) and the toxicity stood at 17.2%.

Take `O=C(CN1C(=O)/C(=C/c2ccccc2F)Sc2ccccc21)NCc1cccnc1`: the % cells with GFP-LC3 spots was 0.409% (inactive) and the toxicity came out at -0.091%.

In the case of `CNS(=O)(=O)c1ccc(NC(=O)C2CC(=O)N(c3ccc(Cl)cc3)C2)cc1` (centres undefined), the % cells with GFP-LC3 spots is 8.63% (inactive) and the toxicity worked out at -13.2%.

With `CC(Oc1ccccc1F)C(=O)NN` (centres undefined), the % cells with GFP-LC3 spots was 38% (active) and the toxicity is 3.88%.

`CCOc1cc(NC(=O)c2ccccn2)c(OCC)cc1NC(=O)c1ccc(OC)cc1`: the % cells with GFP-LC3 spots is 2.17% (inactive) and the toxicity is 23.7%.

Take `CCc1ccc(NC(=O)Cn2nc(C)c([N+](=O)[O-])c2C)cc1`: the % cells with GFP-LC3 spots was 13.4% (active) and the toxicity is 38.8%.

`Cc1ccccc1Cn1nc(C)c(NC(=O)C(F)(F)F)c1C`: the % cells with GFP-LC3 spots is 25.2% (inactive) and the toxicity is -15.5%.

For `O=C(Cc1ccc(Cl)cc1)NCc1nc(-c2ccccc2)no1`, the % cells with GFP-LC3 spots was 1.76% (inactive) and the toxicity was 18%.

On to `CCOc1ccc(Br)cc1S(=O)(=O)N1CCC(C(=O)O)CC1`, for which the % cells with GFP-LC3 spots is 6.06% (inactive) and the toxicity is 14.1%.

Consider `CNc1nc2c(C)cccn2c(=O)c1C=Nc1ccc(OC)cc1`, for which the % cells with GFP-LC3 spots was 16.2% (inactive) and the toxicity was 19.6%.

Regarding `O=C(NCc1ccncc1)C(=O)NCc1ccco1`, the % cells with GFP-LC3 spots was 0.301% (inactive) and the toxicity is -9.14%.

On to `CCN1CCN(C(=O)c2ccc(CN(c3ccc(C)c(C)c3)S(C)(=O)=O)cc2)CC1`, for which the % cells with GFP-LC3 spots was 5.04% (inactive) and the toxicity is -26.7%.

As to `O=C(NNC1CC(=O)N(c2cccc(Cl)c2)C1=O)c1cccnc1` (centres undefined), the % cells with GFP-LC3 spots was 14.6% (inactive) and the toxicity amounted to -11.8%.

On to `O=C(Cc1cccc2ccccc12)Nc1ccc2oc(-c3ccccc3)nc2c1`, for which the % cells with GFP-LC3 spots is 7.49% (inactive) and the toxicity was 12.1%.

On to `OC(CNCC1CCCO1)Cn1c2ccc(Br)cc2c2cc(Br)ccc21` (centres undefined), for which the % cells with GFP-LC3 spots is 7.36% (active) and the toxicity stood at 47%.

With `COc1ccc(NC(=O)COC(=O)c2ccncc2)c(OC)c1`, the % cells with GFP-LC3 spots was 4.41% (inactive) and the toxicity came out at 21.4%.

`O=C(COc1ccc(Cl)cc1)N1CCN(c2cccc(C(F)(F)F)c2)CC1`: the % cells with GFP-LC3 spots was 9.65% (inactive) and the toxicity is -3.29%.

As for `Cc1c(CN2CCC(CO)(CCOc3ccccc3)CC2)[nH]c2ccc(Cl)cc12`, the % cells with GFP-LC3 spots was 14.1% (inactive) and the toxicity is -12.9%.
